This is a sample that favours compounds with a hit; in the whole collection about 1.2% have one here.
Avidin fluor = compound fluoresces at 488/530 nm on avidin beads; compound fluorescence 488/530 nm, flow cytometry; hits give high values; 220,000 tested, 0.38% active; fluorescence (KMESF) at 10 µM; in the data active = fluorescence above about 47
RGS16-Gao HTS = modulates binding between human RGS16 and Galphao | bead-based flow cytometry RGS16-Galphao binding, fluorescence; actives lie on both sides | AID 1441 | 220,000 tested, 0.38% active | binding response (% of control), % at 10 µM | O15492+P09471;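 also: Galphao activated by GDP with aluminum fluoride before binding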
Target sequence (O15492 whole entry, looked up): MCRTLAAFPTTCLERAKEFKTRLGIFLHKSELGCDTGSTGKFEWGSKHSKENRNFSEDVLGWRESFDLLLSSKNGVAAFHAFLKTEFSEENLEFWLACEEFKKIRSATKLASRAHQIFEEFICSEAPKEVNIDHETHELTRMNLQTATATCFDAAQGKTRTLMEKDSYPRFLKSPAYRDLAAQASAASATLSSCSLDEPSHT
Target sequence (P09471 whole entry, looked up): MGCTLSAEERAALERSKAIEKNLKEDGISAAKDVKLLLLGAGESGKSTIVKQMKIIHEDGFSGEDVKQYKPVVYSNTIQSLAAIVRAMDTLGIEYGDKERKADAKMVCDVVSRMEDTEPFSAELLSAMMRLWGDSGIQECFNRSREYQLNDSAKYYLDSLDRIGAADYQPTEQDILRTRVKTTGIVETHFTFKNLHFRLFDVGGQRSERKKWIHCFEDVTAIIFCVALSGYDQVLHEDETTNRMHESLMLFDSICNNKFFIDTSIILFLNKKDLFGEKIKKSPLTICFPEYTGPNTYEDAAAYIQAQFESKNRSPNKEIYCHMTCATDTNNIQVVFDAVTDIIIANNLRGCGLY
GSH fluor = compound fluoresces at 488/530 nm on GSH beads | fluorescence (KMESF) at 10 µM | 190,000 tested, 0.25% active | GSH beads flow cytometry, compound fluorescence 488/530 nm; hits give high values; in the data active = fluorescence above about 89;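 also: glutathione beads carrying GST-tagged Bcl family fusion proteins plus one bare bead set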
RGS8-Gao reg = human RGS8-Galphao interaction regulation. response (percent of control binding), % at 10 µM. P09471. 220,000 tested, 0.34% active. AID 1423. multiplexed bead flow cytometry, RGS8-Galphao binding; actives lie on both sides; in the data active = response below about 60% or above about 140%; inactive = in between;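 also: Galphao activated as the GDP aluminium fluoride complex binding bead-coupled RGS8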
RGS7-Gao = modulates binding of RGS7 to human Galphao; P09471; Multiplexed bead flow cytometry; actives lie on both sides; binding response (% of control), % at 10 µM; 220,000 tested, 0.35% active; AID 1439; in the data active = binding response below about 49% or above about 150%; inconclusive = no clear call, values can overlap the other calls; inactive = in between;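 also: fluorescent Galphao held in activated GDP-AlF4 state binding bead-coupled RGS7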
RGS4-Gao reg = human RGS4-Galphao interaction regulation; Multiplexed bead flow cytometry, RGS4-Galphao binding; actives lie on both sides; binding response (% of control), % at 10 µM; 220,000 tested, 0.33% active; AID 1415; in the data active = binding response below about 49% or above about 150%; inactive = in between;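 also: fluorescent Galphao activated with aluminum fluoride binding bead-coupled RGS4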
RGS4-Gao HTS = modulates binding between human RGS4 and Galphao | shares compounds with RGS16-Gao HTS | AID 1504 | RGS4–Galpha-o binding response, % at 10 µM | multiplexed bead flow cytometry, RGS–Galpha-o binding | 1,600 tested, 99% active;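 also: fluorescently labeled Galpha-o bound to GDP with aluminium fluoride binding biotinylated RGS beads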
Avidin counter = counter-screen: compounds disrupting biotin binding to avidin beads; AID 1783; streptavidin beads, fluorescein-biotin binding, flow cytometry; inhibition, % at 10 µM; 1,700 tested, under 10 active; shares compounds with RGS16-Gao HTS;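 active = inhibition above 50%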;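 also: median green fluorescence of gated singlet beads compared with DMSO control wells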
RGS8-Gao single = RGS8-Galphao interaction regulation, single point confirmation | shares compounds with RGS16-Gao HTS | binding response (% of control), % at 10 µM | AID 1836 | 1,700 tested, 3% active | bead-based flow cytometry RGS8-Galphao binding, fluorescence; actives lie on both sides; in the data active = binding response below about 72% or above about 130%; inactive = in between;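 also: Galphao activated as GDP AlF4 complex before binding bead RGS8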
RGS7-Gao confirm = confirmation of regulators of human RGS7-Galphao interaction | bead-based flow cytometry RGS7-Galphao binding; actives lie on both sides | 1,700 tested, 7.8% active | response (percent of control binding), % at 10 µM | shares compounds with RGS16-Gao HTS | AID 1837; in the data active = response below about 75% or above about 130%; inactive = in between;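 also: fluorescent Galphao activated with GDP and aluminum fluoride binding bead-coupled RGS7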
RGS16-Gao single = confirmation of regulators of human RGS16-Galphao interaction; shares compounds with RGS16-Gao HTS; bead-based flow cytometry, RGS16-Galphao binding; actives lie on both sides; response (% of control binding), % at 10 µM; 1,700 tested, 4% active; in the data active = response below about 74% or above about 130%; inactive = in between;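 also: Galphao activated as the GDP aluminium fluoride complex binding bead-coupled RGS16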
RGS4-Gao confirm = RGS4-Galphao interaction regulation, single point confirmation; shares compounds with RGS16-Gao HTS; RGS4-Galphao binding, multiplexed bead flow cytometry; actives lie on both sides; binding response (% of control), % at 10 µM; 1,700 tested, 4% active; in the data active = binding response below about 74% or above about 130%; inactive = in between
RGS19-Gao single = RGS19-Galphao interaction regulation, single point confirmation; response (percent of control binding), % at 10 µM; AID 1841; 1,700 tested, 5% active; bead-based flow cytometry RGS19-Galphao binding; actives lie on both sides; shares compounds with RGS16-Gao HTS; in the data active = response below about 50% or above about 160%; inactive = in between
Numbers stand for hits; n = inactive; u = inconclusive; x = not tested or not shown; [ ] = remark or other dose. Unless noted, no rule for the calls is given here.

SMILES	Avidin fluor	RGS16-Gao HTS	GSH fluor	RGS8-Gao reg	RGS7-Gao	RGS4-Gao reg	Avidin counter	RGS8-Gao single	RGS7-Gao confirm	RGS16-Gao single	RGS4-Gao confirm	RGS19-Gao single	others
CC(C)CC(=O)/C(=C\c1ccc(Cl)cc1Cl)n1cncn1	n	n	n	42	n	48	n	n	n	n	n	n
Cc1ccc(CN2CCN(C(=O)C3CCCO3)CC2)cc1 (configuration not stated)	n	n	n	n	n	n	x	x	x	x	x	x
CCOc1c(O)ccc(C2NC(=O)NC(C)=C2C(=O)OC)c1[N+](=O)[O-] (configuration not stated)	n	n	n	n	n	n	x	x	x	x	x	x
COC(=O)CNC(=O)CN1c2cccc3cccc(c23)S1(=O)=O	n	n	n	n	n	n	x	x	x	x	x	x
Clc1ccc(C2=CSC3=NCCN23)cc1Cl	n	-14	n	18	-0.4	-19	n	n	n	n	n	n
O=S(=O)(c1ccc(F)cc1)N1CCN(c2ncnc3c2cnn3-c2ccccc2)CC1	n	n	n	141.9[activator]	n	n	n	n	n	n	n	n	RGS4-Gao HTS=128.6
Nc1nc(N2CCN(C(c3ccccc3)c3ccccc3)CC2)n[nH]1	n	n	n	57	39	n	n	n	n	n	n	n	RGS4-Gao HTS=82
CC1CCCC(C)N1C(=O)c1cccc2c1-c1ccccc1/C2=N/O (configuration not stated)	143	n	n	n	166[activator]	n	n	n	n	n	n	n	RGS4-Gao HTS=110
CCC1CCC(c2nnc(-c3ccc(Br)cc3)o2)CC1 (configuration not stated)	n	13.3	n	n	n	n	n	n	n	n	n	n	RGS4-Gao HTS=89.3
Cc1nn(-c2ccccc2)c2sc(C(=O)N3CCCCC3)cc12	x	x	n	x	x	x	n	n	n	n	n	n
CCCCCNc1nc2sc3c(c2c(=O)n1-c1cccc(Cl)c1)CCN(C)C3	n	n	x	n	u	n	x	x	x	x	x	x
O=C(Nc1ccccn1)C(=O)Nc1ccccn1	n	n	x	n	u	n	x	x	x	x	x	x
COCCSc1ccccc1C(=O)N1CCCC(C)C1 (configuration not stated)	n	n	n	n	u	n	x	x	x	x	x	x
CCCSc1nc(C)c(CC(=O)OCC)c(=O)[nH]1	n	n	n	n	n	n	x	x	x	x	x	x
Cc1nn(C)c(C)c1S(=O)(=O)N1CCC(CO)(CC2CCCCO2)CC1 (configuration not stated)	n	n	n	n	n	n	x	x	x	x	x	x
Cc1nn(CCCC(=O)N2CCN(c3ccc(F)cc3)CC2)c(C)c1[N+](=O)[O-]	n	15	n	18	19	25	n	n	n	n	n	n
Cc1cc(OCC(=O)Nc2ccccc2F)nc(C(C)C)n1	n	n	n	n	n	n	x	x	x	x	x	x
Nn1c(SCC(=O)NC2CCCCC2)nnc1C1CC1	n	n	n	n	n	n	x	x	x	x	x	x
COc1ccc(N2CCN(CC(=O)NCc3ccccc3)CC2)cc1	n	n	n	n	n	n	x	x	x	x	x	x

Screening results: PubChem, NMMLSC
